Source: the supplement of paper PMC12636033
± gives the standard deviation of the averaged measurements. The full ranking holds about 33,000 sequences; the median of “E-score (rank enrichment, -0.5 to 0.5)” is about -0.0068, and the highest 2% start at about 0.24. The sample holds the highest values, similar sequences and a random draw of the others, so the mix is not that of the screen.

System: muMax20 (Max(13-93) K31hArg/K57hArg, M65Nle)
Test: PBM 8-mer E-score (E-score (rank enrichment, -0.5 to 0.5)); higher = stronger preferential binding
Procedure: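 Protein binding microarray (universal PBM chip covering all 10-mers in fixed probe flanks) with chemically synthesized human Max(13-93) bHLH-LZ analogs (not full-length Max) bearing noncanonical residues (hArg, Tha, Aib, Nle at 65) and aromatic Cys staples. Read-out per 8-mer (and its reverse complement): E-score (rank-based enrichment, -0.5 to 0.5) and Z-score of median probe intensity.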

Row | Sequence | PBM 8-mer E-score
1 | ATAGGACC | -0.0994 ± 0.04
2 | TTCCCGAA | -0.0933 ± 0.0092
3 | TATAAAAA | 0.301 ± 0.1
4 | CTGATTAA | 0.0981 ± 0.079
5 | AATAATTA | 0.26 ± 0.072
6 | ACAAACGT | 0.0903 ± 0.12
7 | CAAAGATG | 0.0977 ± 0.0035
8 | AAGATAAG | 0.15 ± 0.031
9 | TATGAGGA | -0.0378 ± 0.11
10 | AGTAAACA | 0.202 ± 0.092
11 | CGAGTACC | -0.134 ± 0.016
12 | GAAACATC | 0.0279 ± 0.095
13 | CAACGTGG | 0.11 ± 0.046
14 | TATAATAA | 0.315 ± 0.015
15 | CCCTTGTA | 0.0442 ± 0.13
16 | GGCGGACA | -0.0909 ± 0.047
17 | CTTAGTTA | 0.0136 ± 0.12
18 | TCACGTGA | 0.442 ± 0.044
19 | ACGACGCA | 0.00737 ± 0.11
20 | CAAACACA | 0.181 ± 0.095
21 | CTGGTCTC | -0.256 ± 0.045
22 | GATGTGCA | 0.03 ± 0.16
23 | AGACGTGC | -0.0738 ± 0.042
24 | CACATGGC | 0.269 ± 0.088
25 | GCCCCAAC | 0.167 ± 0.046

Row | Sequence | PBM 8-mer E-score
26 | AATAAACA | 0.171 ± 0.075
27 | ACATATAC | 0.159 ± 0.052
28 | CTATTACC | 0.0779 ± 0.076
29 | GACTTCTA | -0.149 ± 0.025
30 | AGGTGTTG | -0.0311 ± 0.062
31 | CATGATTA | 0.281 ± 0.049
32 | CAAACATG | 0.229 ± 0.044
33 | ACATGCGG | 0.00547 ± 0.099
34 | ACAATCAT | 0.273 ± 0.042
35 | CAATAATA | 0.304 ± 0.0083
36 | AGATGTTG | -0.125 ± 0.12
37 | CATGTGCA | 0.292 ± 0.063
38 | CATGTGAC | 0.314 ± 0.075
39 | TAAATATA | 0.246 ± 0.014
40 | AAGTAACA | 0.152 ± 0.018
41 | CGAATTTC | 0.0312 ± 0.1
42 | CTTTCCTA | -0.0321 ± 0.019
43 | GATGAATA | 0.24 ± 0.097
44 | ACTTTCAT | 0.0117 ± 0.13
45 | ATGCGCAT | 0.295 ± 0.03
46 | ATTAGTAA | 0.246 ± 0.00033
47 | ATATAATG | 0.2202 ± 0.001
48 | CCTGCTGC | -0.107 ± 0.061
49 | ATACAACC | -0.0691 ± 0.073
50 | CTATATTC | 0.262 ± 0.052

Row | Sequence | PBM 8-mer E-score
51 | ATTAGTTA | 0.173 ± 0.015
52 | GACGCTCC | -0.151 ± 0.072
53 | AATGCTGA | 0.088 ± 0.064
54 | GCCAAGCC | -0.109 ± 0.012
55 | CCCTTAGC | -0.0766 ± 0.14
56 | ATTATACA | 0.174 ± 0.083
57 | TACAAATA | 0.313 ± 0.007
58 | AGGACCGC | 0.0155 ± 0.085
59 | ATATTAAT | 0.238 ± 0.075
60 | GACTCCGA | -0.155 ± 0.046
61 | CCAGAACA | 0.162 ± 0.0036
62 | ATTGAAAC | 0.154 ± 0.059
63 | GTACCACA | 0.115 ± 0.043
64 | ATAGCTGG | -0.243 ± 0.062
65 | CTATCGTC | -0.0258 ± 0.024
66 | AATAATTC | 0.179 ± 0.12
67 | AGTTACCC | -0.029 ± 0.015
68 | CAGGCAGA | -0.144 ± 0.036
69 | AAAGATGT | 0.203 ± 0.0026
70 | AAAACCTA | 0.269 ± 0.0045
71 | ACGTGAGT | 0.2594 ± 0.0012
72 | TTATTAAA | 0.142 ± 0.044
73 | GTGTGTTA | 0.268 ± 0.0066
74 | AAGACACA | 0.1216 ± 0.00079
75 | ATGCATGC | 0.198 ± 0.11

Row | Sequence | PBM 8-mer E-score
76 | GTAGACAA | 0.173 ± 0.061
77 | ATGGATAA | 0.163 ± 0.05
78 | GATAGTCA | 0.117 ± 0.051
79 | ACGTGAAT | 0.235 ± 0.083
80 | AACAATAG | 0.0278 ± 0.047
81 | ATTCCCCA | 0.209 ± 0.066
82 | AAAAATAA | 0.0636 ± 0.065
83 | ACCATGCA | 0.28 ± 0.096
84 | GCTTTTCA | 0.0793 ± 0.013
85 | GTGACACA | 0.0546 ± 0.001
86 | ATACATAT | 0.254 ± 0.075
87 | AATGAAAT | 0.0911 ± 0.04
88 | ATGTAATG | 0.2252 ± 0.0016
89 | TTAAGGAA | 0.0354 ± 0.0092
90 | GGCATGCA | 0.106 ± 0.091
91 | CTCCCGAC | -0.0892 ± 0.047
92 | ACTACACG | 0.149 ± 0.0089
93 | CATAAAAC | 0.209 ± 0.058
94 | GAGGACCC | -0.228 ± 0.037
95 | TTAACTAA | 0.184 ± 0.11
96 | CATAACAA | 0.147 ± 0.03
97 | TATACACA | 0.234 ± 0.038
98 | AATACGAA | 0.136 ± 0.041
99 | GAGCCTAA | -0.0774 ± 0.0028
100 | ATCAAACA | 0.29 ± 0.056

Row | Sequence | PBM 8-mer E-score
101 | GGGCAAAA | -0.107 ± 0.024
102 | GAGCCAAC | -0.0474 ± 0.026
103 | AAAAGGCC | 0.294 ± 0.089
104 | AGACAATG | 0.0426 ± 0.00081
105 | ATACATAC | 0.169 ± 0.017
106 | GTCCTAAA | 0.0453 ± 0.11
107 | TAACGGTA | 0.204 ± 0.011
108 | CCGTGATA | -0.0912 ± 0.033
109 | GACGTGAA | -0.111 ± 0.032
110 | ACAAGCTG | -0.103 ± 0.091
111 | AACATAAA | 0.168 ± 0.035
112 | CTGTGAAA | 0.0471 ± 0.025
113 | CATGGTTA | 0.103 ± 0.0075
114 | ATATACAT | 0.247 ± 0.032
115 | GATAATTA | 0.127 ± 0.021
116 | AATATATC | 0.0912 ± 0.07
117 | ACCCACCC | 0.299 ± 0.091
118 | ACATAAGA | 0.174 ± 0.014
119 | GGACGTGA | -0.122 ± 0.048
120 | ATTAATTC | 0.219 ± 0.0076
121 | CAGTGTGA | 0.2398 ± 0.0018
122 | ATAAAACG | 0.194 ± 0.02
123 | CTCAGGAG | -0.162 ± 0.071
124 | ATCACACC | 0.12 ± 0.065
125 | ACTGGATC | -0.0849 ± 0.029

Row | Sequence | PBM 8-mer E-score
126 | GAGCATGC | 0.217 ± 0.12
127 | ATTCTTTC | 0.176 ± 0.02
128 | ACGAAAAA | 0.181 ± 0.01
129 | AACAAATA | 0.24 ± 0.0093
130 | AACACGTA | 0.218 ± 0.0095
131 | AGGCCGTC | -0.184 ± 0.049
132 | TACATAGA | 0.163 ± 0.051
133 | CATACCAG | 0.0299 ± 0.094
134 | CTATATAG | 0.134 ± 0.082
135 | CAGATCCG | -0.166 ± 0.073
136 | ATGCTCAA | 0.0249 ± 0.035
137 | CATATAAC | 0.219 ± 0.048
138 | GTACTTCA | 0.237 ± 0.13
139 | ACATTAAC | 0.175 ± 0.0064
140 | ACCGCCTA | -0.0164 ± 0.2
141 | CGTGTATA | 0.2 ± 0.044
142 | GGAATTAA | 0.1996 ± 0.0018
143 | AATGCATC | 0.129 ± 0.082
144 | TCTAATAA | 0.236 ± 0.032
145 | TGCATGCA | 0.0968 ± 0.12
146 | TCGAGGAA | -0.0274 ± 0.069
147 | CCATGTTC | -0.0553 ± 0.12
148 | CAGCCGAC | -0.22 ± 0.12
149 | CCGATGGA | -0.246 ± 0.043
150 | ATGCCTGG | -0.0874 ± 0.034

Row | Sequence | PBM 8-mer E-score
151 | CCGTGATC | -0.311 ± 0.027
152 | GAGTCACC | -0.0777 ± 0.02
153 | TCCCGACA | -0.0715 ± 0.11
154 | CCGTTAAA | -0.00804 ± 0.013
155 | GGGGCACA | 0.0581 ± 0.01
156 | CATCGAGC | -0.0831 ± 0.0056
157 | TACCGGAA | -0.106 ± 0.24
158 | GTTATAGA | 0.21 ± 0.089
159 | ATGATATA | 0.266 ± 0.048
160 | GTTTCAAA | 0.162 ± 0.01
161 | GTCAATGA | 0.0559 ± 0.0022
162 | CATGAATG | 0.126 ± 0.15
163 | ACCCGAGG | -0.1291 ± 0.0004
164 | AATACACG | 0.256 ± 0.027
165 | CGCAGTTC | -0.116 ± 0.012
166 | AAAAGATT | 0.0851 ± 0.1
167 | GCTTGACC | -0.013 ± 0.069
168 | TCGCTACA | 0.115 ± 0.042
169 | TATCAACA | 0.158 ± 0.054
170 | ATTATGTG | 0.164 ± 0.049
171 | ATATTGAC | 0.0428 ± 0.0027
172 | AAAAAATA | 0.271 ± 0.019
